The source of these data is PubChem BioAssay AID1851 (National Center for Advancing Translational Sciences (NCATS), 2009).

By AC50 is commonly meant the concentration giving half of the maximal activity seen.

Each structure is given as a SMILES string. Several values for one entry are separate records, joined by “and”; a condition that tells them apart may be missing. Equal values may be shown once. The campaign covered roughly 16,000 compounds. About 4,000 (25%) were called active. About 26% were inconclusive and are not listed. Calls come from the whole dose curve; as a rule, active = well fitted curve in the direction sought with a large enough effect; inconclusive = small, poorly fitted or top-dose-only effect, or effect the other way; inactive = no such curve, though single readings can be large or run the other way. These entries were drawn from the full list. A structure can be active in one record and inactive in another.
% is set by controls: 0 for no effect and ±100 for the full control effect.

For this experiment, the target named is Cytochrome P450 2C9 (Homo sapiens) (UniProt P11712). As to the kind of experiment: Cytochrome panel assay with activity outcomes. As to conditions: recombinant CYP, pro-luciferin dealkylation, luminescence, p450-cyp2c9; series mostly up to 57.1 µM; activity, negative = inhibition: at the top concentration.
Chain of Cytochrome P450 2C9 (Homo sapiens) (P11712 whole entry, looked up): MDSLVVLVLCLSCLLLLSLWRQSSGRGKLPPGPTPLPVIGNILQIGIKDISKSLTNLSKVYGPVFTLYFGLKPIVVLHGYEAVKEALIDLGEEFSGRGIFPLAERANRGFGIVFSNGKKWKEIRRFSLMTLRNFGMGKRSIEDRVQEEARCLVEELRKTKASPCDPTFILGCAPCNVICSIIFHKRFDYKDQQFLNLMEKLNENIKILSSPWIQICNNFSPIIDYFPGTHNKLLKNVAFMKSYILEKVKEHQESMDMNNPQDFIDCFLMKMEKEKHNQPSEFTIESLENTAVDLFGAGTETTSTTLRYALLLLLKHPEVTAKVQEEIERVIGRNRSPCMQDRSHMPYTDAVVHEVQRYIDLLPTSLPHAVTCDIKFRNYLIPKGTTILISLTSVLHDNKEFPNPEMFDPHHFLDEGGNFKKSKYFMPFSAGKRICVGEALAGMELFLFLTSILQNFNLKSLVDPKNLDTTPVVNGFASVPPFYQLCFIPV
`CCN1C(=O)/C(=C2\SC(=S)N(CCCOC)C2=O)c2ccccc21`: the AC50 is 0.794 µM (active).
Turning to `CCC(=O)c1ccc2c(c1)N(CCCN(C)C)c1ccccc1S2`, the “activity, negative = inhibition” value was 8.42% (inactive).
Consider `CC1=C[N+](=O)c2ccccc2[N+]1=O`, for which the activity, negative = inhibition was -5.42% [at 11.4 µM] (inactive).
With `O=C(CSc1ncnc2nc[nH]c12)c1ccccc1`, the activity, negative = inhibition was -26.2% [at 11.4 µM] (inactive).
On to `COc1ccc(NC(=O)CSc2ccc3c4c(cccc24)C(=O)c2ccccc2-3)cc1`, for which the concentration at half-maximal activity (AC50) was 0.562 µM (active).
With `Cc1ccc(C(=O)Cn2nnc3c(sc4nc5c(c(-c6ccccc6)c43)CCC5)c2=O)cc1`, the AC50 is 3.55 µM (active).
For the compound `O=C(O)[C@H]1CCCN(CCC=C(c2ccccc2)c2ccccc2)C1`, the concentration at half-maximal activity (AC50) result is “inactive and 7.94 µM (active)”.
In the case of `CN(C)c1ccc(N=C/C=C2\N(C)c3ccccc3C2(C)C)cc1`, the AC50 result is “inactive”.
`Fc1ccc(Cn2c(SCc3ccc(F)c(C(F)(F)F)c3)nnc2C(F)(F)F)cc1`: the concentration at half-maximal activity (AC50) is 7.08 µM (active).
On to `CC(C)C(=O)NCCn1ccc2ccccc21`, for which the “activity, negative = inhibition” value was -28.7% (inactive).
In the case of `CCc1cc2c(=O)n(-c3ccccc3)c(=S)[nH]c2s1`, the AC50 was 14.1 µM (active).
Turning to `c1ccc(CNc2ccnc(-c3cccnc3)n2)cc1`, the activity, negative = inhibition was -12.1% [at 2.29 µM] (inactive).
Still for that read-out and setting: next, `CN(C)C(=O)c1ccc(-c2nccc(-n3ccnc3)n2)cc1`: 17.2% [at 2.29 µM] (inactive); `CNc1ncncc1-c1ccccc1C(F)(F)F`: 4.51% [at 2.29 µM] (inactive); `O=C(O)c1cc2ccccc2c(S(=O)(=O)O)c1O`: 10.7% [at 11.4 µM] (inactive).
Turning to `O=C(/C=C/c1ccc(Cl)cc1)Nc1ccc(N2CCCCC2)cc1`, the “activity, negative = inhibition” value is -9.43% (inactive).
For `CCOc1ccc(/C(O)=C2/C(=O)C(=O)N(CCOCCO)C2c2cccnc2)cc1` (stereo not given), the “activity, negative = inhibition” value was -25.7% (inactive).
`COc1ccc(/C=N/NC(=O)c2ccn[nH]2)cc1COc1ccc(Cl)cc1`: the half-maximal activity concentration (AC50) is 12.6 µM (active).
In the case of `Cc1noc(C)c1C(=O)N1CCC2(CCN(Cc3ccncc3)CC2)CC1`, the “activity, negative = inhibition” value is -13.8% (inactive).
Consider `COc1ccccc1OCc1ccc(C(=O)N(C)C)o1`, for which the “activity, negative = inhibition” value was -18% (inactive).
The same measure, in the same setting: next, `Cc1noc(C)c1-c1cncnc1NC1CC1`: 4.67% [at 2.29 µM] (inactive).
On the same count and under the same terms, then `CN1CCN(c2nc(-c3cccnc3)nc3ccccc23)CC1`, with 16.9% [at 2.29 µM] (inactive); and `O=C1c2ccccc2-c2ccc(N(Cc3ccc(Br)cc3)Cc3ccc(Br)cc3)cc21`, with -1.26% [at 11.4 µM] (inactive).
As for `O=C(O)c1cccc(N2CCCC2=O)c1`, the concentration at half-maximal activity (AC50) was 12.6 µM (active).
On the same count and under the same terms, next, `O=C(Nc1ccccc1[N+](=O)[O-])C1C(c2ccccc2)=C1c1ccccc1`: 6.31 µM (active).
For `Cc1cnc(CNc2ccnc(-c3ccc(N(C)C)cc3)n2)cn1`, the “activity, negative = inhibition” value is 1.73% [at 2.29 µM] (inactive).
The same measure, in the same setting: then `CCOc1ccccc1CNCCN1CCOCC1`, with 6.96% (inactive).
For `CCOC(=O)CSC1=C(C#N)C(c2sccc2C)C(C(C)=O)=C(C)N1` (stereo not given), the AC50 is 1.78 µM (active).
Still for that read-out and setting: then `CN1c2ccccc2C(O)=C(C(=O)Nc2ccccc2)S1(=O)=O`, with 2.82 µM (active); and `Cc1ccc(-n2nnnc2C(=Cc2ccc(N(C)C)cc2)c2nnnn2-c2ccc(C)cc2)cc1`, with 3.55 µM (active).
As for `CCOC(=O)N1CCN(C(=O)C(CC)n2nc(C)c3sc4ccccc4c3c2=O)CC1` (stereo not given), the AC50 is 3.16 µM (active).
Same read-out and setting: next, `CCOC(=O)c1cc2c(C)n(-c3ccc(C)cc3)c(C)c2ccc1=O`: 14.1 µM (active).
Turning to `COC(=O)[C@@]1(Cc2ccc(F)cc2)[C@H]2c3cc(C(=O)N4CCCC4)n(Cc4cccc5ccccc45)c3C[C@H]2CN1C(=O)c1ccccc1`, the AC50 is 1.58 µM (active).
On the same count and under the same terms, then `CCOc1ccc(CN(C(=O)c2oc3ccccc3c2C)C2CCS(=O)(=O)C2)cc1` (stereo not given), with 8.91 µM (active).
Consider `O=c1[nH]n(-c2cccc(Cl)c2)c2ncccc12`, for which the “activity, negative = inhibition” value was -28.4% (inactive).
For `CC1=N[C@@](C)(COC(=O)[C@]2(C)N[C@](C)(CO)CO2)COC1=O`, the “activity, negative = inhibition” value was 11% [at 11.4 µM] (inactive).
The same measure, in the same setting: next, `ON(CCc1ccccn1)Cc1ccccc1`: -2.37% [at 11.4 µM] (inactive).
As for `Cc1ccc(-c2cc(-c3nnc(SCC(=O)NC(C)C(C)C)n3N)c3ccccc3n2)cc1` (stereo not given), the AC50 is 1.12 µM (active).
Regarding `CCC1CCCCN1Cc1cc(OC)c(O)c([N+](=O)[O-])c1` (stereo not given), the “activity, negative = inhibition” value was -0.234% (inactive).
Still for that read-out and setting: next, `COc1cccc(-c2ccc3ncnc(NCc4cnc(C)cn4)c3c2)c1`: -22.3% [at 2.29 µM] (inactive).
As to `CCNc1ncc2nc(-c3ccc(OC)cc3)c(=O)n(Cc3cccs3)c2n1`, the “activity, negative = inhibition” value was -26.2% (inactive).
On the same count and under the same terms, next, `O=C(O)[C@H]1[C@H](C(=O)O)[C@H](C(=O)O)C[C@@H]1C(=O)O`: 7.74% [at 11.4 µM] (inactive).
`CC(C)Oc1cccc(-n2c(CCc3c[nH]c4ccc(Br)cc34)nc3ccccc3c2=O)c1`: the AC50 result is “inactive”.
Take `Oc1c(CN2CCN(c3ccccc3)CC2)cc(Br)c2cccnc12`: the activity, negative = inhibition was 7.75% [at 11.4 µM] (inactive).
Same read-out and setting: next, `CO[C@@H]1COC(=O)C/C=C\[C@@H](C)[C@H](OC)COC(=O)[C@@H](C)COC(=O)C/C=C\[C@H]1C`: 11.9% [at 11.4 µM] (inactive).
